Reference: PubChem BioAssay AID1259343 (VanderVen Lab, College of Veterinary Medicine, Cornell …, 2017)
About 2,900 (47%) of roughly 6,200 compounds were called active. So high a share suggests a set chosen from earlier hits. The list shows a part of the results. Values without a mark were called inactive. Cut-off read from the data, not from the text of the source: active = inhibition above about 50%; inactive = the rest.

Experiment: Mycobacterium tuberculosis growth inhibition, primary screen (AID 1259343)
Details: inhibition: at 10 µM, stronger effect = higher value; outcome: 10 uM

Row | Structure (SMILES) | inhibition
1 | Cc1cccc(-n2ncc3c(=O)[nH]c(-n4nc(C)cc4N)nc32)c1 | 102% (active)
2 | CCOc1ccc(Nc2cncc(Cl)n2)cc1 | 72.5% (active)
3 | Clc1c(CSc2nc3ccccc3s2)nc2ncccn12 | 77.3% (active)
4 | Fc1ccc(Oc2cc(Cl)ncn2)cc1 | 73.1% (active)
5 | Clc1ccc(C2C=C(c3ccc(Br)cc3)Nc3nnnn32)cc1 (configuration not stated) | -26.6%
6 | CC(C)(C)C(=O)C=c1[nH]c(=O)c(=Cc2c(F)c(F)c(F)c(F)c2F)s1 | 101% (active)
7 | CN(C(=O)CN1CCC(c2cc3ccccc3[nH]2)CC1)C1CC1 | -6.34%
8 | COc1ccc2c(c1)c(CC(=O)O)c(C)n2C(=O)c1ccc(Cl)cc1 | 43.2%
9 | O=c1cc(-c2ccc(F)cc2)[nH]n1-c1nc2ccccc2[nH]1 | 75.6% (active)
10 | Cc1ccc(CC2CCCN(c3cn[nH]c(=O)c3Cl)C2)cc1 (configuration not stated) | 41.4%
11 | NCCOB(c1ccccc1)c1ccccc1 | 101% (active)
12 | COc1cccc(-c2ccccc2NC(=O)C2CCN(Cc3cccc(C)n3)CC2)c1 | 99.6% (active)
13 | NC(=O)COc1cccc(CN2CCCSc3ccccc32)c1 | 35.4%
14 | C(=NNc1nc2ccccc2[nH]1)c1c(-c2ccccc2)[nH]c2ccccc12 | 28.8%
15 | Cc1cccc(OCCCn2c(=O)oc3ccc(C)cc32)c1 | 79.4% (active)
16 | FC(F)(F)c1ccc2c(c1)n(Cc1ccc(Cl)c(Cl)c1)c1[n+]2CCCCC1 | 10.6%
17 | N#Cc1ccc(NC(=O)Cc2ccc(Cl)c(Cl)c2)cc1 | 17.6%
18 | CCN1CCc2c(sc(NC(=O)c3cccs3)c2-c2nc3ccccc3s2)C1 | 52% (active)
19 | CCCNc1nc(SC)nc2c1cnn2CCNC(=O)c1c(F)cccc1Cl | 60.4% (active)
20 | O=C(CSC1=NCCS1)N1c2ccccc2Sc2ccccc21 | 27.6%
21 | CC(Nc1cccc(OC(F)(F)F)c1)C(=O)Nc1cccnc1Cl (configuration not stated) | -51.8%

Row | Structure (SMILES) | inhibition
22 | CCCCN(CCCC)CCCCSc1ccc(O)cc1 | 74.1% (active)
23 | CCCc1cc(=O)oc2cc(O)ccc12 | 55.5% (active)
24 | OC(c1ccccc1)c1ncc(-c2ccc(Oc3ccccc3)cc2)[nH]1 (configuration not stated) | 36.3%
25 | Cc1ccn2c(=O)nc(SCc3ccc(Cl)c(Cl)c3)nc2c1 | 59% (active)
26 | O=C1NC(=NN=Cc2cccnc2)SC1Cc1ccc(SC(F)F)cc1 (configuration not stated) | 35.2%
27 | Cc1cc(C(C)(C)C)cc(C)c1CCNS(=O)(=O)N(C)C | 27.1%
28 | Cc1cc(C)cc(NC(=O)CSc2nccn(-c3cccc(F)c3)c2=O)c1 | 66.8% (active)
29 | Cc1ccc(Cn2ncc3c(N4CCN(CCOc5ccc(C)cc5)CC4)ncnc32)cc1 | 24.2%
30 | Cc1nc2cc(OCc3cc(C(=O)NCc4cc(F)ccc4C)no3)ccc2s1 | 22.2%
31 | O=C(CSc1ncc(-c2ccc([N+](=O)[O-])cc2)[nH]1)NC(C(=O)O)(c1ccccc1)c1ccccc1 | -11.4%
32 | COc1ccc(-c2[nH]ncc2CNC(=O)CC2COCCN2)cc1 (configuration not stated) | -11.1%
33 | CCn1cc(CN2CCC(C(=O)Nc3ccc(Oc4ccccc4F)cc3)CC2)cn1 | inactive
34 | CN(C)C(=O)On1nnc2ccccc21 | 26.9%
35 | CSCCC(=O)N1CCC(C(=O)Nc2ccc(Oc3ccccc3F)cc2)CC1 | 76.3% (active)
36 | CN(C(=O)CSc1nc2sc3c(c2c(=O)n1C)CCCC3)C1CCCCC1 | 18.9%
37 | C[n+]1c2cc(N)ccc2cc2ccc(N)cc21 | 92% (active)
38 | CCCCCNc1ncnc2sc3c(c12)CCCC3 | -24.3%
39 | CC(Sc1nnc(-c2ccc(Br)cc2)o1)C(N)=O (configuration not stated) | 86% (active)
40 | Cc1[nH]n2c(=O)cc(C(C)C)nc2c1-c1ccccc1 | 100% (active)
41 | COc1ccc(Br)c(Cn2c(C)c(C(=O)NCc3ccccc3C(F)(F)F)sc2=O)c1 | 58.8% (active)
42 | CCOc1ccc(Oc2ccc(NC(C)=O)cc2)cc1 | -0.29%

Row | Structure (SMILES) | inhibition
43 | CN(C)c1c(Cl)cccc1NC(=O)NCc1ccoc1 | 40.8%
44 | Cc1cc(NC(=O)CN2CCOC(C)C2)ccc1Br (configuration not stated) | 16.5%
45 | O=C(Cc1cc(-c2cc3ccccc3o2)on1)NCc1ccc(F)cc1 | 22.7%
46 | CC1Oc2ccccc2C=C1/C=N\Nc1nc2ccccc2[nH]1 (configuration not stated) | 94.2% (active)
47 | Cc1cccc(C(=O)Nc2cc(-c3cccs3)nn2-c2nc(C(C)C)cc(=O)[nH]2)c1 | -9.66%
48 | CCOC(=O)CNC(=O)CSc1ncnc2c1nnn2-c1ccc(OC)cc1 | -7.53%
49 | CCOC(=O)C(C)Sc1ncnc2c1nnn2Cc1ccc(F)cc1 (configuration not stated) | 64.3% (active)
50 | O=C1Nc2ncccc2Oc2cc(F)cc(O)c21 | 81.3% (active)
51 | CC(NC(=O)c1cccnc1N1CCCCC1)c1ccc(C#N)cc1 (configuration not stated) | 4.4%
52 | CCc1cc(=O)[nH]c(-n2nc(C)cc2NC(=O)c2ccc(-c3ccccc3)cc2)n1 | 103% (active)
53 | COc1ccc(-c2csc(NC3CCCC3)n2)c(OC)c1 | 16.6%
54 | CN(CCOc1ccccc1)C(=O)c1cc(Br)c[nH]1 | 101% (active)
55 | COc1cccc(CNC(=O)c2ccc(-c3ccc(F)cc3)s2)c1 | inactive
56 | N#CC(=Cc1ccc(Sc2ccccc2)o1)C(=O)NC1CCCCC1 | 92.9% (active)
57 | Cc1nc(Cc2nnc(SCC(=O)c3ccc(Cl)s3)o2)cs1 | 9.62%
58 | CCSc1ncc(CN2CCN(c3nc4ccccc4o3)CC2)cn1 | 95.3% (active)
59 | CC1CCc2c(sc3nc(C(C)C)nc(N4CCN(C(=O)Nc5c(Cl)cccc5Cl)CC4)c23)C1 (configuration not stated) | 10.7%
60 | CC(=O)Nc1ccc(Sc2ncnc3sccc23)cc1 | 0.26%
61 | O=C(CSc1ncnc2sc3c(c12)CCC3)N1CCCC1 | 18.6%
62 | CCc1cc(=O)[nH]c(-n2nc(C)cc2N)n1 | 83.4% (active)
